The values that follow come from PubChem BioAssay AID651598 (Sanford-Burnham Center for Chemical Genomics, 2012).

Several values for one entry are separate records, joined by “and”; a condition that tells them apart may be missing. Equal entries are not always repeated.

A word on the inhibition: it is the change of the read-out against control, counted positive when it falls.

The target of the experiment is C-X-C chemokine receptor type 6 (Homo sapiens) (UniProt O00574). Kind of experiment: APJ beta-arrestin recruitment blockade alongside CXCR6 – cell-based, DiscoveRx, panel, CHO-K1, counter-screen for CXCR6 antagonist project, SAR follow-up (AID 651598). The note with it: CHO-K1 PathHunter beta-arrestin luminescence, antagonist mode; run 6, at 80 µM (top of the series). For orientation: Activated receptors often draw arrestin, which recruitment assays turn into a signal.
Sequence of C-X-C chemokine receptor type 6 (Homo sapiens) (O00574 whole entry, looked up): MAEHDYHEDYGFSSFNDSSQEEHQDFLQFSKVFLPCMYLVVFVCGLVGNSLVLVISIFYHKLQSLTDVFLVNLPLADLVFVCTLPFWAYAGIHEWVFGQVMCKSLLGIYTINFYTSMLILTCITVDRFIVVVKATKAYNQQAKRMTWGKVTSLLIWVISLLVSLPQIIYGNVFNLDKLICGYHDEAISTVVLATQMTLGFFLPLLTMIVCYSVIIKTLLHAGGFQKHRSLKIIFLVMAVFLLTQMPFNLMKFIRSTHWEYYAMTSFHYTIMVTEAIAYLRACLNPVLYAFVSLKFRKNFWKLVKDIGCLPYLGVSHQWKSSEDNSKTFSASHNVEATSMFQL
Take `COc1cc(C(=O)NC2CC3CCC(C2)N3CC(=O)Nc2ccccc2)cc(OC)c1OC` (stereo not drawn): the inhibition was 57.4% and -0.766%.

Take `COc1cc(C(=O)NC2CC3CCCC(C2)N3CC(=O)Nc2ccccc2)cc(OC)c1OC` (stereo not drawn): the inhibition was 85.3% and 54.2% and 27.6%.

`COc1cc(C(=O)NC2CCN(CC(=O)Nc3ccccc3)CC2)cc(OC)c1OC`: the inhibition amounted to 20.7%.
